Source: PubChem BioAssay
Cav3 T inh: human Cav3.2 channel inhibition, primary screen; O95180; AID 449739; Cav3.2-expressing cells, Fluo-4 calcium fluorescence FDSS; stronger effect = lower value; 100,000 tested, 4% active; B-score at 10 µM;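 active means single-dose well whose peak fluorescence ratio is a statistical outlier from its plate by either plate-standardised score or position-corrected B-score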
CYP2C19 act: increases human CYP2C19 enzyme activity | P33261 | recombinant CYP2C19, luciferin-H EGE luminescence; stronger effect = higher value; 0 = fully inhibited enzyme, 1 = untreated enzyme | activation factor at 5 µM | 96,000 tested, under 10 active | AID 1025;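 active means activation factor of at least 2 at 5 µM in the primary screen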;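 further: 0 = wells with 2.5 mM tranylcypromine and 1 = vehicle-only wells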
Target sequence (P33261 whole entry, looked up): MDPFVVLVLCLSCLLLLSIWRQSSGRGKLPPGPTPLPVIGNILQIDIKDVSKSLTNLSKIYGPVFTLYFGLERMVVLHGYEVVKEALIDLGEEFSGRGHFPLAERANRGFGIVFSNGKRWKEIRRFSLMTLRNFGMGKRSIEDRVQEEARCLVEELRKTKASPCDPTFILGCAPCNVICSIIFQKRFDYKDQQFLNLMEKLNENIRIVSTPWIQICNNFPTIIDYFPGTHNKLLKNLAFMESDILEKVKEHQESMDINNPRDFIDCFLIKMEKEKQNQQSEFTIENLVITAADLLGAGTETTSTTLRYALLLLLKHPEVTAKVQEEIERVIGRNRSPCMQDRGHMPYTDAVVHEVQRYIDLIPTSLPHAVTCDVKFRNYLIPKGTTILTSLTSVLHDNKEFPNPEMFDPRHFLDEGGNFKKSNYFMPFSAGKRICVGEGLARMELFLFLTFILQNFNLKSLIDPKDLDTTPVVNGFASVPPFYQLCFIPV
CYP2C9 inh: inhibitors of human CYP2C9 | inhibition, % at 5 µM | AID 777 | CYP2C9 Supersomes, luciferin-H conversion, luminescence | 96,000 tested, 20% active | P11712;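 active means blocking of liver enzyme CYP2C9 beyond about 50% at 5 µM, limit read from the data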
CYP2C9 activ: CYP2C9 (human) activation | recombinant CYP2C9, luciferin-H conversion, luminescence; stronger effect = higher value; factor 1 = untreated enzyme, 0 = blocked | activation factor at 5 µM | 96,000 tested, 1.4% active | AID 1024 | P11712;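 active means activation factor of 2 or more for CYP2C9 at a 5 µM dose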;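 further: 0 = sulfaphenazole-blocked wells and 1 = vehicle-only wells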
CYP2C19 inh: inhibitors of human CYP2C19; P33261; CYP2C19 Supersomes, luciferin-H EGE luminescence, 30 min; inhibition, % at 5 µM; 96,000 tested, 21% active; AID 778;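 active means CYP2C19 inhibition above a set limit at 5 µM in the primary screen, cut at about 50% in these data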;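 further: plate controls were negative control wells for no effect and 2.5 mM tranylcypromine positive control for full effect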
PTK2B oligo ant: blocks oligomerization of human Pyk2 in cells; Q293 cells, Pyk2 FERM NanoBiT luminescence; stronger effect = lower value; Q14289; AID 1347419; 99,000 tested, 0.83% active; z-score (the deposit names both 25 µM and 10 µM);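 active means Z-score of -3 or lower, scaled per plate to the spread of control and sample wells; inactive means z-score above -3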;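 further: negative z-score means lost luminescence so less FERM oligomerization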
The depositor's hits bear a star; · = no result given. The list is not random: actives were taken first. Their share in the collection is about 27%.

SMILES	Cav3 T inh	CYP2C19 act	CYP2C9 inh	CYP2C9 activ	CYP2C19 inh	PTK2B oligo ant
O=C1COc2ccc3ccccc3c2CN1	0.44	0.9	-4	1	5	1.7
O=C(NCc1ccccn1)C1CC(c2ccc(F)cc2)=NO1 (stereo not drawn)	0.98	0.8	0	1	20	-0.15
CC(C)c1nc(C#N)c(NCCCn2ccnc2)o1	0.049	0	91*	0.1	100*	0.18
Cc1ccc(NC(=O)CCSc2ccccn2)cc1	·	·	·	·	·	0.06
Nc1nnc(SCc2ccc(F)cc2Cl)s1	0.29	0.1	11	0.9	91*	0.03
COc1ccc(C(NC(=O)c2ccco2)c2ccc(OC)c(OC)c2)cc1OC	-1.2	0.3	61*	0.4	72*	1.2
CC1CCCCN1C(=O)COC(=O)c1n[nH]c2ccccc12 (stereo not drawn)	0.39	0.7	8	0.9	31	0.26
O=C(NCCC1=CCCCC1)C1CCCN(c2nc3ccccc3o2)C1 (stereo not drawn)	-1.3	0.6	51*	0.5	45	2.1
c1csc(Cc2nn3c(-c4n[nH]c5c4CCC5)nnc3s2)c1	1.3	1	15	0.8	2	-1.8
COc1ccc(C(=O)N2CCN=C2SCc2cccnc2)cc1OC	0.55	0.2	7	0.9	83*	·
C=CCn1c(SCC(=O)/C(C#N)=C(\C)N)nc2sc(CC)cc2c1=O	·	·	·	·	·	-2.8
C=CCNc1nc(-c2ccc(O)c(C(N)=O)c2)cs1	0.61	0.3	11	0.9	75*	0.32
CS(=O)(=O)N1CCCC(C(=O)NCc2ccc(F)cc2)C1 (stereo not drawn)	0.58	1	0	1	1	1.3
O=C(CSc1nc2cc([N+](=O)[O-])ccc2n1-c1ccc(F)cc1)NC1CCS(=O)(=O)C1 (stereo not drawn)	·	·	·	·	·	1.4
Cc1cc(C)c2c(N)c(S(=O)(=O)Cc3ccccc3)sc2n1	·	0	-197	3*	99*	0.34
Cc1nn(C)c(C)c1NC(=O)CCCSc1nc(-c2ccco2)cc(C(F)(F)F)n1	0.5	·	·	·	·	2.3
CCOC(=O)c1[nH]c2cc(OC)c(OC)cc2c1NC(=O)c1ccc2c(c1)OCO2	0.07	1	11	0.9	0	0.43
CC(Cc1ccccc1)C(=O)N(C)Cc1cccnc1 (stereo not drawn)	0.027	·	·	·	·	·
Cc1cccc(-n2ncc3c(N4CCC(C)CC4)ncnc32)c1	-1	0.3	96*	0	71*	·
Cc1ccccc1OCc1nnc(SCC(=O)Nc2ccc3nc(SCC(=O)Nc4ccccc4)sc3c2)n1C	·	·	·	·	·	-0.89
COc1ccc(NC(=O)CN(C)S(=O)(=O)c2cccc3cccnc23)cc1	-0.12	0.3	90*	0.1	70*	·
CC(C)Cn1c(Cc2ccccc2)n[nH]c1=S	-0.47	0.6	-23	1.2	40	-0.63
CCC1Oc2ccc(C)cc2N(CC(=O)NCc2cc(OC)ccc2OC)C1=O (stereo not drawn)	-1.5	0.3	16	0.8	73*	-0.36
O=C1CC(c2ccco2)CC(O)=C1C=Nc1cc(Cl)ccc1O (stereo not drawn)	·	0.6	73*	0.3	38	0.14
O=C(CCCc1cccs1)N1CCN(S(=O)(=O)c2ccccc2Br)CC1	·	0.5	69*	0.3	48	-0.9
SMILES	Cav3 T inh	CYP2C19 act	CYP2C9 inh	CYP2C9 activ	CYP2C19 inh	PTK2B oligo ant
CC(C)CNS(=O)(=O)c1ccc(C(=O)Nc2ccc3c(c2)OCCO3)cc1	-1	1.1	10	0.9	-11	-1.2
Cc1ccccc1-c1nc(CN2CCC(C(=O)NC3CCN(Cc4ccccc4)CC3)CC2)c(C)o1	0.29	·	·	·	·	·
COc1ccc(N2CCN(C(c3ccccc3)c3nnnn3Cc3ccc(F)cc3)CC2)cc1 (stereo not drawn)	-4.6*	0.4	40	0.6	64*	-2.4
COc1ccc(S(=O)(=O)Nc2c(C(=O)O)[nH]c3ccccc23)c(OC)c1	-0.0082	0.9	61*	0.4	6	-0.3
S=C1NCCOCCOCCOCCOCCNC(=S)NCCOCCOCCOCCOCCN1	-0.053	·	·	·	·	-0.6
Cc1cccc(N2CCN(C(c3cccs3)c3nnnn3C(C)(C)C)CC2)c1C (stereo not drawn)	-6.4*	0.6	54*	0.5	45	-2.7
CCCCOC(=O)Nc1cccc(C(C)=O)c1	1	0.7	25	0.7	34	-0.14
